Values joined by “and” are separate entries in the source; they are usually repeats but may differ in a detail not shown here. Equal values may be shown once. In all, about 5,500 compounds went through this assay and about 2,000 (36%) were called active. Roughly 18% stayed inconclusive and do not appear here. No stated cut-off is given here; in the data, active means normalized growth mostly below about 0.91 (no sharp cut-off); inconclusive means no clear call, values can overlap the other calls; inactive means mostly above about 0.92. This is one part of the list.
Experiment: chemical genetic growth profiling, strain panel (AID 1159580);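 further: tested at 20 µM; growth read once vehicle control cultures reached saturation at 30 °C; 1 = growth at the plate median or of vehicle wells; lower values mean less growth of the strain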
Details: S. cerevisiae deletion strains, growth OD

Measured: normalized growth

Cc1onc(-c2ccccc2Cl)c1C(=O)N[C@@H]1C(=O)N2[C@@H]1SC(C)(C)[C@@H]2C(=O)O
inactive: locus YAL013W, strain DEP1, hits give low values 1.01 | locus YAL021C, strain ccr4, hits give low values 1.06 | locus YAL026C, strain drs2, hits give low values 1.02 | locus YAL030W, strain snc1, hits give low values 1.02 | locus YBL061C, strain skt5, hits give low values 1.02 | locus YBR009C, strain hhf1, hits give low values 0.994 | locus YBR021W, strain FUR4, hits give low values 1.02 | locus YBR023C, strain chs3, hits give low values 1.03 | locus YBR171W, strain sec66, hits give low values 1.03 | locus YBR229C, strain ROT2, hits give low values 1.01 | locus YBR231C, strain swc5, hits give low values 1.03 | locus YBR279W, strain paf1, hits give low values 1 | locus YCL011C, strain gbp2, hits give low values 1.02 | locus YCL016C, strain dcc1, hits give low values 1.01 | locus YCL029C, strain bik1, hits give low values 1.05 | locus YCL069W, strain vba3, hits give low values 1.03 | locus YCR088W, strain abp1, hits give low values 1.01 | locus YDL005C, strain med2, hits give low values 1.02 | locus YDL035C, strain GPR1, hits give low values 1 | locus YDL040C, strain nat1, hits give low values 1.02 | locus YDL074C, strain BRE1, hits give low values 1.03 | locus YDL101C, strain DUN1, hits give low values 1.01 | locus YDL134C, strain PPH21, hits give low values 1.01 | locus YDL185W, strain tfp1, hits give low values 1.01 | locus YDL192W, strain arf1, hits give low values 1.01 | locus YDR001C, strain nth1, hits give low values 1.04 | locus YDR069C, strain doa4, hits give low values 1.03 | locus YDR101C, strain arx1, hits give low values 1.02 | locus YDR137W, strain rgp1, hits give low values 0.971 | locus YDR150W, strain NUM1, hits give low values 1 | locus YDR159W, strain sac3, hits give low values 1 | locus YDR162C, strain NBP2, hits give low values 1.02 | locus YDR195W, strain ref2 1.03 | locus YDR297W, strain sur2, hits give low values 1.02 | locus YDR318W, strain mcm21, hits give low values 1.03 | locus YDR334W, strain swr1, hits give low values 1 | locus YDR335W, strain msn5, hits give low values 1.01 | locus YDR388W, hits give low values 1.02 | locus YDR392W, strain spt3, hits give low values 0.998 | locus YDR502C, strain sam2, hits give low values 1.02 | locus YEL003W, strain gim4, hits give low values 1.02 | locus YEL037C, strain rad23, hits give low values 1.02 | locus YEL061C, strain CIN8 (second series), hits give low values 1.02 | locus YEL061C, strain CIN8, hits give low values 1.01 | locus YER015W, strain faa2, hits give low values 1.02 | locus YER016W, strain bim1, hits give low values 0.994 | locus YER110C, hits give low values 1.01 | locus YER111C, strain swi4, hits give low values 1.03 | locus YER155C, strain BEM2 (second series), hits give low values 1.06 | locus YER155C, strain BEM2, hits give low values 1.01 | locus YER167W, strain BCK2, hits give low values 1.01 | locus YFR010W, strain ubp6, hits give low values 1.02 | locus YGL078C, strain dbp3, hits give low values 1.02 | locus YGL086W, strain mad1, hits give low values 1.01 | locus YGL167C, strain pmr1, hits give low values 1.03 | locus YGL173C, strain kem1, hits give low values 1.01 | locus YGL227W, strain vid30, hits give low values 1.01 | locus YGL240W, strain doc1, hits give low values 1.02 | locus YGL248W, strain PDE1, hits give low values 1.02 | locus YGL253W, strain hxk2, hits give low values 1.02 | locus YGR078C, strain PAC10, hits give low values 1.01 | locus YGR135W, strain pre9, hits give low values 1.03 | locus YGR229C, strain SMI1, hits give low values 1.02 | locus YGR252W, strain gcn5, hits give low values 1.05 | locus YHR013C, strain ard1, hits give low values 1.04 | locus YHR027C, strain rpn1, hits give low values 1.02 | locus YHR030C, strain SLT2, hits give low values 1.01 and 1 | locus YHR079C, strain IRE1 (second series), hits give low values 1.02 | locus YHR079C, strain IRE1, hits give low values 1 | locus YHR094C, strain hxt1, hits give low values 1.02 | locus YHR129C, strain ARP1, hits give low values 1.01 | locus YHR142W, strain chs7, hits give low values 1.02 | locus YHR200W, strain rpn10, hits give low values 1.03 | locus YIL066C, strain RNR3, hits give low values 1.01 | locus YIL073C, strain SPO22, hits give low values 1.06 | locus YIL125W, strain kgd1, hits give low values 1.03 | locus YIR030C, strain dcg1, hits give low values 1.02 | locus YJL092W, strain hpr5, hits give low values 1.03 | locus YJL095W, strain BCK1 (second series), hits give low values 1.02 | locus YJL095W, strain BCK1, hits give low values 1.02 and 0.998 | locus YJL115W, strain asf1, hits give low values 1.01 | locus YJL129C, strain trk1, hits give low values 1.05 | locus YJL134W, strain LCB3, hits give low values 1 | locus YJL154C, strain vps35, hits give low values 1.03 | locus YJL164C, strain tpk1, hits give low values 1.01 | locus YJL166W, strain qcr8, hits give low values 1.03 | locus YJL168C, strain set2, hits give low values 1.02 | locus YJL187C, strain SWE1 (second series), hits give low values 1.02 | locus YJL187C, strain SWE1, hits give low values 1.01 | locus YJR043C, strain POL32, hits give low values 0.995

Source: PubChem BioAssay AID1159580 (chemical genetic matrix, 2015)
